Bioassay records: PubChem BioAssay, National Center for Advancing Translational Sciences (NCATS)
An excerpt weighted towards active compounds, which were near 9.2% of everything screened.
HTT cytoprotect = Huntington cell model cytoprotection by ATP luminescence; 230,000 tested, 0.14% active; AID 1471; Potency, µM (titrated, usually from 56.4 µM), most hits filed as activators; PC12 HTT-Q103 induced, cytoprotection, ATP luminescence, 40 h; active = well fitted curve in the direction sought with a large enough effect; inconclusive = small, poorly fitted or top-dose-only effect, or another doubt; inactive = no such curve, though single readings can be large; an effect the other way counts as inactive or inconclusive; note: nearly all actives have a fitted effect of over 45% in size
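Compounds added alongside 100 nM tebufenozide, which induces toxic Q103 huntingtin exon 1-GFP in stable PC12 cells; surviving cells quantified by luminescent ATP measurement. Medium: phenol red-free DMEM, 5% equine and 5% calf serum.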
HPGD block = blocks human HPGD enzyme activity. 150,000 tested, 4.3% active. purified HPGD, NADH fluorescence kinetic, PGE2 substrate. Potency, µM, hits mostly inhibitors
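NADH formation kinetics: reaction with 30 uM PGE2 and 1 mM NAD+ (final), 20 nM enzyme, Tris-HCl pH 8 with Tween 20, after 15 min compound preincubation at room temperature. Fluorescence change, last versus first of five reads.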
JMJD2E inh = JMJD2E (human) inhibition; Potency, µM (top dose mostly 57.1 µM), usual class: inhibitors; 230,000 tested, 1.6% active; JMJD2E catalytic domain, FDH-coupled NADH fluorescence (FDH is formaldehyde dehydrogenase); B2RXH2; note: nearly all actives have a fitted effect of over 50% in size
ALDH1A1 block = ALDH1A1 (human) enzyme inhibition; Purified ALDH1A1, NADH fluorescence, propionaldehyde substrate; P00352; Potency, µM (top dose mostly 75.3 µM), most hits filed as inhibitors; 220,000 tested, 7.3% active; AID 1030
Target sequence (P00352 whole entry, looked up): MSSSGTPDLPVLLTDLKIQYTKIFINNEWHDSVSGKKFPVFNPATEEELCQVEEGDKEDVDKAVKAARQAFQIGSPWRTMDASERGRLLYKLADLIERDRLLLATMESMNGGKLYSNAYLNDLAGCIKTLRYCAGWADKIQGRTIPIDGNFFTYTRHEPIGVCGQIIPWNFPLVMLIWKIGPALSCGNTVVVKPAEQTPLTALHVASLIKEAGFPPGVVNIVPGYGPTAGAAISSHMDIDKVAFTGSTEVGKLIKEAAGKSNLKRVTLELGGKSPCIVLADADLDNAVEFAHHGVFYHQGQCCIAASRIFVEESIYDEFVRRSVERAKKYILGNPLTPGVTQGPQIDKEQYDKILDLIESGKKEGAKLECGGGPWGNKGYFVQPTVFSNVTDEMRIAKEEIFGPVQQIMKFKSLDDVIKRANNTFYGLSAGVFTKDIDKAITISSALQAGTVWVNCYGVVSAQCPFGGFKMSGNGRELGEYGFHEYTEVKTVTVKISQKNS
HTT aggregate = mutant huntingtin aggregation inhibition; PC12 HttQ103-GFP aggregates, Acumen cytometry, 40 h; Potency, µM (titrated, usually from 46.1 µM), most hits filed as inhibitors; 220,000 tested, 1.1% active; active = well fitted curve in the direction sought with a large enough effect; inconclusive = small, poorly fitted or top-dose-only effect, or another doubt; inactive = no such curve, though single readings can be large; an effect the other way counts as inactive or inconclusive; note: nearly all actives have a fitted effect of over 60% in size
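PC12/HTTQ103-GFP, ecdysone-inducible; teb 100 nM; cpd qHTS titration; GFP aggregates read on laser cytometer, Ex 488/Em 500-530 nm.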
Lamin A splicing = LMNA splicing modulation. HeLa LMNA splicing GFP/RFP minigene ratio, 48 h. Potency, µM (titrated, usually from 46.1 µM), hits mostly inhibitors. 200,000 tested, 0.01% active; active = well fitted inhibition curve with a large enough effect in the signal ratio, with a control signal flat, not every such curve was filed as active; inconclusive = small, poorly fitted or top-dose-only effect, or effect the other way, or a change in a side signal; the % refers to the signal ratio
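S3 HeLa cells stably expressing lamin A-EGFP splicing minigene plus DsRed2, 600 cells/well, 48 h compound exposure at 37C. Laser-scanning cytometry; analysed as GFP (500-530 nm)/RFP (575-640 nm) total intensity ratio; 0.5% DMSO vehicle.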
Hits are given with their value; ! = not active in a repeat; [ ] = dose if it differs, or a comment. Unless noted, calls come from the whole dose curve; as a rule, active = well fitted inhibition curve with a large enough effect (not every such curve was filed as active); inconclusive = small, poorly fitted or top-dose-only effect, or another doubt; inactive = no such curve, though single readings can be large or run the other way.

`CC(CCc1ccccc1)NC(=O)C1CCN(c2nnc(-n3cccc3)s2)CC1` (configuration not stated) gave HTT cytoprotect inactive, HPGD block inactive, JMJD2E inh inactive, ALDH1A1 block inactive, HTT aggregate inactive and Lamin A splicing inconclusive.
Cc1cnc(CNc2ccnc(-c3ccoc3)n2)cn1 was read as HTT cytoprotect inactive, ALDH1A1 block inactive and Lamin A splicing inactive.
Cc1[nH]n(C(N)=S)c(=O)c1N=Nc1ccc(S(=O)(=O)N2CCCCCC2)cc1 was read as HTT cytoprotect inactive, HPGD block 16µM, JMJD2E inh inactive, ALDH1A1 block 11µM, HTT aggregate inactive and Lamin A splicing inactive.
`Cn1c(=O)c2c(nc(Cc3ccccc3)n2CC(=O)O)n(C)c1=O` gave HTT cytoprotect inactive[10 µM], HPGD block inactive and ALDH1A1 block inactive[13.5 µM].
For Clc1cccc(Nc2c3c(nc4ncnn24)CCC3)c1 the results were HTT cytoprotect inactive[10 µM], HPGD block 15.8µM, JMJD2E inh inactive, ALDH1A1 block inconclusive, HTT aggregate inactive and Lamin A splicing inactive.
CC(=O)Nc1sc(C)c(C)c1C(=O)Nc1ccc(C)cc1 was read as HTT cytoprotect inactive, HPGD block inactive, JMJD2E inh inactive, ALDH1A1 block inactive, HTT aggregate inactive and Lamin A splicing inactive[0.0737 µM].
For Cn1c(SCC(=O)c2cc(Cl)c(Cl)s2)nnc1-c1ccco1 the results were HTT cytoprotect inactive[10 µM], JMJD2E inh inactive, ALDH1A1 block 28µM and HTT aggregate inactive[9.22 µM].
COc1ccc([C@H]2Oc3cc(O)cc(O)c3C(=O)C2[C@@H]2C(=O)c3c(O)cc(O)cc3O[C@@H]2c2ccc(OC)cc2)cc1 (some centres not stated) was read as HTT cytoprotect inactive[10 µM], JMJD2E inh inactive and HTT aggregate inconclusive.
`Oc1ccc(C2C(c3ccccc3)=NN=C(c3ccc(Cl)cc3)N2O)c(O)c1` (configuration not stated) gave HPGD block inactive, JMJD2E inh inactive, ALDH1A1 block 11.2µM, HTT aggregate inactive and Lamin A splicing inactive.
COc1cccc(-n2c(SCC(=O)N3c4ccccc4CC3C)nnc2-c2ccco2)c1 (configuration not stated) was read as HTT cytoprotect inactive, HPGD block inactive, JMJD2E inh inactive, ALDH1A1 block 25.1µM, HTT aggregate inactive and Lamin A splicing inactive.
Cc1ccc(C(=O)N/C(=C/c2cn(-c3ccccc3)nc2-c2ccccc2)C(=O)O)cc1 was read as HTT cytoprotect inactive, JMJD2E inh inactive, ALDH1A1 block 11µM and HTT aggregate inactive.
Cc1nn(-c2ccc(Cl)cc2)c(=O)c2ccccc12 was read as HTT cytoprotect inactive[10 µM], JMJD2E inh inactive, ALDH1A1 block inactive and HTT aggregate inactive[9.22 µM].
For O=C1N(Cc2ccc(F)cc2Cl)c2ccccc2C12OCCCO2 the results were HTT cytoprotect inactive, HPGD block inactive, JMJD2E inh inactive, ALDH1A1 block inactive, HTT aggregate inactive[9.22 µM] and Lamin A splicing inactive.
Screening Cc1ccc(NC(=O)CN2C(=O)N/C(=C/c3ccc(C)o3)C2=O)cc1 returned HTT cytoprotect inactive, HPGD block inconclusive, JMJD2E inh inconclusive, ALDH1A1 block 12.6µM, HTT aggregate inactive and Lamin A splicing inactive.
For COc1cccc(C2(O)CCN(C(=O)C3CCC3)CC2)c1 the results were HTT cytoprotect inactive[10 µM], HPGD block inactive, JMJD2E inh inactive, ALDH1A1 block inactive, HTT aggregate inactive and Lamin A splicing inactive.
For O=C(CSc1nnc2c3ccccc3c3ccccc3c2n1)Nc1ccccc1F the results were HTT cytoprotect inactive, HPGD block inactive, JMJD2E inh inactive, ALDH1A1 block 8.91µM, HTT aggregate inactive and Lamin A splicing inactive.
Screening FC(F)(F)c1cc(-c2ccco2)nc(N2CCN(Cc3ccccc3)CC2)n1 returned HTT cytoprotect inactive, HPGD block inactive, JMJD2E inh inactive, ALDH1A1 block 22µM, HTT aggregate inactive and Lamin A splicing inactive.
For Nc1n[nH]c(C2CCCCC2)n1 the results were HTT cytoprotect inactive[10 µM], JMJD2E inh inactive, ALDH1A1 block inactive and HTT aggregate inactive[9.22 µM].
`O=C(c1ccccc1)c1ccccc1` gave HTT cytoprotect inactive, HPGD block inactive and ALDH1A1 block 25µM!.
O=C(CSc1nc2ccccc2n1Cc1ccc(F)cc1)N1CCN(c2ccc(F)cc2)CC1 was read as Lamin A splicing inactive.
`CCOC(=O)c1ccc(NC(=O)NC2CC3CCC(C2)N3Cc2nnnn2Cc2ccco2)cc1` (configuration not stated) gave HTT cytoprotect inactive, HPGD block inactive, JMJD2E inh inactive, ALDH1A1 block 12.6µM, HTT aggregate inactive and Lamin A splicing inactive.
`CCOC(=O)c1cnc(SCc2cccc(C)c2)nc1N` gave HTT cytoprotect inactive[10 µM], HPGD block inconclusive, JMJD2E inh inactive, ALDH1A1 block 25µM, HTT aggregate inactive and Lamin A splicing inconclusive.
Screening O=c1[nH]c(NNC(=S)NC2CCCCC2)nc2c1C1(CCCC1)Cc1ccccc1-2 returned HTT cytoprotect inactive[10 µM], JMJD2E inh inconclusive and HTT aggregate inactive[9.22 µM].
C[C@@]1(CCOCc2ccccc2)NC(=O)NC1=O was read as HTT cytoprotect inactive[10 µM], HPGD block inactive and ALDH1A1 block inactive[13.5 µM].
Cc1cc(O)c(/C=N/Nc2ccc(Cl)cc2)c(=O)o1 was read as HTT cytoprotect inactive, HPGD block inactive, JMJD2E inh inactive, ALDH1A1 block inactive, HTT aggregate inactive and Lamin A splicing inactive.
Screening O=c1cc(CSc2nnc(-c3ccccc3)o2)c2ccccc2[nH]1 returned HTT cytoprotect inactive, HPGD block 7.9µM, JMJD2E inh inactive, ALDH1A1 block inactive, HTT aggregate inactive and Lamin A splicing inactive.
For O=C(CCCCC(=O)N1CCN(c2ccccc2)CC1)N1CCN(c2ccccc2)CC1 the results were HTT cytoprotect inactive, HPGD block inactive, JMJD2E inh inactive, ALDH1A1 block inactive, HTT aggregate inactive[9.22 µM] and Lamin A splicing inconclusive.
For Cc1ccccc1OCc1ccc(-c2nc(C#N)c(N3CCN(c4ccccc4)CC3)o2)o1 the results were Lamin A splicing inactive.
Cc1cn(CC[C@H](N)C(=O)O)c(=O)[nH]c1=O was read as HTT cytoprotect inactive[10 µM], HPGD block inactive and ALDH1A1 block inactive[13.5 µM].
Cc1ccc(S(=O)(=O)NCCc2csc(-c3cccc(F)c3)n2)cc1 was read as Lamin A splicing inactive.
For O[C@@H](COc1ccc(Cl)cc1Cl)CN1CCCC1 the results were HTT cytoprotect inactive[10 µM], HPGD block inactive and ALDH1A1 block inactive[13.5 µM].
